High-throughput results: PubChem BioAssay, National Center for Advancing Translational Sciences (NCATS)
Lassa entry inh: Lassa virus entry inhibition. Lassa virus pseudotype entry inhibition, cell reporter. Potency, µM (highest dose often 37.9 µM), for the others: at the highest dose activity change, negative = inhibition, hits mostly inhibitors. 300,000 tested, 1.2% active. AID 540256; calls by dose curve; tested in HEK293 cells; also: potency is read from the fitted curve at half-maximal effect; nearly all actives have a fitted effect of over 50% in size
HCMV inh: inhibitors of human cytomegalovirus. HFF cells, HCMV-luciferase reporter, 72 h; stronger effect = lower value. activity change, negative = inhibition, % at 57.5 µM. 410,000 tested, 4.5% active. AID 1259415; in the data active = activity change below about -60%; inconclusive = no clear call, values can overlap the other calls; inactive = above about -39%
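HFF cells seeded 16 h at 37C, treated with compounds, infected with luciferase-reporter HCMV at MOI 1 PFU/cell; luciferase read at 72 h post infection, normalized to buffer-only and Salinomycin controls.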
FMDV inh: blocks foot and mouth disease virus. FMDV antiviral cell-based qHTS. Potency, µM (series often up to 57.9 µM), inactives show at the highest dose activity change, negative = inhibition, hits mostly inhibitors. 410,000 tested, 1.2% active. AID 1159524; calls by dose curve; tested in HEK293T cells; also: read-out not given here; potency is read from the fitted curve at half-maximal effect; nearly all actives have a fitted effect of over 45% in size
Vaccinia Venus: vaccinia inhibition (Venus reporter) | Vaccinia virus Venus reporter expression, fluorescence | Potency, µM (doses to about 36.5 µM), inactives show top-dose activity change, negative = inhibition, most hits filed as inhibitors | 330,000 tested, 0.46% active | AID 720580; calls by dose curve; tested in A549 cells; also: potency is read from the fitted curve at half-maximal effect; nearly all actives have a fitted effect of over 30% in size
Vaccinia mCherry: inhibitors of vaccinia virus infection (mCherry reporter signal); Vaccinia virus mCherry reporter infection, fluorescence; Potency, µM (titrated, usually from 36.5 µM), without a hit: at the highest dose activity change, negative = inhibition, usual class: inhibitors; 310,000 tested, 0.63% active; calls by dose curve; tested in A549 cells; also: potency is read from the fitted curve at half-maximal effect; nearly all actives have a fitted effect of over 35% in size
MARV entry inh: inhibitors of Marburg virus binding or cell entry | Marburg virus pseudotyped entry inhibition, cell reporter | 300,000 tested, 1.8% active | AID 540276 | Potency, µM (top dose mostly 37.8 µM), for the others: top-dose activity change, negative = inhibition, actives largely listed as inhibitors; calls by dose curve; tested in HEK293 cells; also: potency is read from the fitted curve at half-maximal effect
An asterisk follows results filed as active; i = inactive; ? = inconclusive; . = not tested or not shown; [ ] = remark or other dose. Only some compounds are listed: those with a hit (about 6.5% of all), similar ones and a draw of the others. % is scaled to controls: 0 for no effect and ±100 for the full control effect.

SMILES | Lassa entry inh | HCMV inh | FMDV inh | Vaccinia Venus | Vaccinia mCherry | MARV entry inh
CCCCC1CN(CCNC(=O)c2ccccn2)Cc2ccccc2O1 (stereo not drawn) | . | . | -11.0% | -0.5% | -9.8% | .
O=C(Nc1cccc(C(F)(F)F)c1)c1ccc2sc([C@H]3C[C@H](O)[C@@H](CO)O3)nc2c1 | . | -91.3* | 20µM* | ? | ? | .
Cc1ccc(/C=N/Nc2ccc(C(=O)O)cc2)o1 | -3.2% | 92.3 | -2.3% | . | . | -16.1%
CC(=O)Nc1ccc(S(=O)(=O)NC2(C(F)(F)F)NC(=O)N(CCc3ccc(F)cc3)C2=O)cc1 (stereo not drawn) | 4.3%[46.1 µM] | 21.4 | -8.1% | -10.6% | -0.1% | -4.2%[46.1 µM]
Cn1nc(-c2ccccc2F)c2cc(C(=O)N3CCN(c4ccccc4F)CC3)sc21 | ? | -27.5 | -6.7% | 2.6% | -12.9% | -9.9%[46.1 µM]
CN(C)S(=O)(=O)c1cccc(NC(=O)c2cccc(NS(=O)(=O)c3ccccc3)c2)c1 | ? | -88.9* | ? | -17.2% | -21.7% | ?
COc1ccc(NC(=O)CCn2nc(-c3ccc(Cl)cc3)c3ccccc3c2=O)cc1 | 21.7%[46.1 µM] | -3.0 | -2.5% | -22.6% | -19.0% | 12.2%[46.1 µM]
Cc1cccc(CS(=O)(=O)c2nnc([C@H](Cc3ccccc3)NC(=O)OC(C)(C)C)o2)c1 | -10.2% | . | 31.6µM* | . | . | 16.4µM*
CCSc1nnc(NC(=O)C(C)(C(F)(F)F)C(F)(F)F)s1 | -3.6% | -65.9* | -20.8% | . | . | ?
Cc1ccc2oc3c(c(=O)c2c1)C(c1cccc(O)c1)N(Cc1ccccc1Cl)C3=O (stereo not drawn) | 25.5%[46.1 µM] | -74.0* | 20.8% | -3.9% | -7.8% | 4.1%[46.1 µM]
COc1ccccc1CNC(=O)C/C(C)=N/NC(=O)Cc1ccc(OC)c(OC)c1 | -6.1% | -65.6* | -22.7% | -7.8% | i | 17.2%
Cc1cccc[n+]1CC(=O)c1ccc([N+](=O)[O-])cc1 | 2.9%[46.1 µM] | -86.8* | -6.7% | -4.7% | -20.6% | 10.1%[46.1 µM]
O=C(c1cc(-c2ccccc2)on1)N1CCOc2ccc(CN3CCN(c4ccccn4)CC3)cc2C1 | . | . | -1.4% | -18.5% | i | .
Cc1ccc(S(=O)(=O)C(CNC(=O)Cc2ccc(Cl)cc2)c2cccs2)cc1 (stereo not drawn) | ? | -4.1 | -6.8% | -21.5% | -5.3% | .
COc1ccc(CNC(=O)COc2ccc(C(=O)c3ccc(F)cc3)cc2)cc1 | ? | -20.2 | 0.0% | -22.1% | ? | -45.0%
Clc1ccc(CCNc2nc3ccccc3c3nc(-c4ccccc4)nn23)cc1 | . | 11.2 | ? | 6.4% | -12.8% | -11.9%[46.1 µM]
O=C(N[C@@H](Cc1cccnc1)C(=O)N1CCC[C@H]1C(=O)NCCc1ccccc1Cl)c1cccs1 | . | -17.0 | . | . | . | .
CC(CCc1ccc(O)cc1)N1CCOc2c(O)cc(-c3nc4ccccc4s3)cc2C1 (stereo not drawn) | . | . | -8.2% | -32.9% | ? | .
CCOc1ccc(-c2cc(C(=O)NCCc3ccc(OC)c(OC)c3)c3c(-c4ccc(F)cc4)[nH]nc3n2)cc1 | -14.2%[46.1 µM] | -91.9* | -13.8% | ? | ? | .
O=C(CCCN1C(=O)/C(=C/c2cccs2)SC1=S)Nc1cccc(O)c1 | ? | -99.7* | 0.3% | ? | i | ?
CCCCCCSc1cc(-c2nc3ccc(C)cn3c2NCCCC)ccc1OC | . | 14.5 | 35.5µM* | ? | -24.8% | .
COc1cc2c(cc1OC)[C@@H]1N(C)c3ccccc3[C@@]13CCN[C@H]3C2 | . | -2.4 | . | . | . | .
CCNC(=O)/C(C#N)=C/c1c(N2CCCCCC2)nc2c(C)cccn2c1=O | 8.91µM* | ? | -2.3% | ? | ? | ?
CCN1CCc2c(sc(NC(=S)NC(=O)c3cccc(F)c3)c2C(N)=O)C1 | . | . | . | -6.6% | i | .
Cc1ccc2cc(C#N)c(NCCNC(=S)NCCCN(C)C)nc2c1C | . | -12.3 | -21.8% | 12.6µM* | ? | .
O=C1/C(=C/c2ccccc2F)SC(=S)N1CCC(=O)N1CCCCC1CCO (stereo not drawn) | ? | -84.0* | -13.3% | -26.0% | ? | ?
C[C@]12CC[C@@H]3c4ccc(O)c(O)c4CC[C@H]3[C@@H]1CC[C@@H]2O | . | -91.4* | -4.6% | -15.4% | -27.0% | .
